About 2,000 (36%) of roughly 5,500 compounds were called active. About 18% were inconclusive and are not listed. Rule as the data show it: active = normalized growth mostly below about 0.91 (no sharp cut-off); inconclusive = no clear call, values can overlap the other calls; inactive = mostly above about 0.92. The list shows a part of the results.
Experiment: chemical genetic growth profiling, strain panel (AID 1159580);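 also: tested at 20 µM; growth read once vehicle control cultures reached saturation at 30 °C; 1 = growth at the plate median or of vehicle wells; lower values mean less growth of the strain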
Settings: S. cerevisiae deletion strains, growth OD

Measured: normalized growth

COCCCCC(=NOCCN)c1ccc(C(F)(F)F)cc1
inactive: locus YAL040C, strain CLN3, hits give low values 0.994 | locus YCL061C, strain MRC1 (second series), hits give low values 0.997 | locus YDR363W, strain ESC2, hits give low values 0.975 | locus YER002W, strain NOP16, hits give low values 1 | locus YJR075W, strain HOC1, hits give low values 0.992 | locus YNL153C, strain GIM3, hits give low values 1.02 | locus YNL175C, strain NOP13, hits give low values 1.01 | locus YNL197C, strain WHI3, hits give low values 1 | locus YNL224C, strain SQS1, hits give low values 1.02 | locus YNL322C, strain KRE1, hits give low values 0.988 | locus YOR083W, strain WHI5 (second series), hits give low values 0.993

From PubChem BioAssay AID1159580 (chemical genetic matrix, 2015)
